Data reported in PMC4336329 (PLoS ONE, 2015).
The whole screen tested about 310,000 compounds, of which about 14,000 (4.5%) showed an effect of 50% or more. The effect is printed as a negative number. Shown is part of a subset that was picked to be rich in strong results.

target: human ether-à-go-go-related gene (hERG) potassium channel (human, UniProt Q12809); assay: primary screen, population patch clamp on CHO cells stably expressing hERG; higher = less effect of the substance
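Further: peak tail current of the secondary pulse compared with the same well before compound.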

Sequence of human ether-à-go-go-related gene (hERG) potassium channel (Q12809 whole entry, looked up): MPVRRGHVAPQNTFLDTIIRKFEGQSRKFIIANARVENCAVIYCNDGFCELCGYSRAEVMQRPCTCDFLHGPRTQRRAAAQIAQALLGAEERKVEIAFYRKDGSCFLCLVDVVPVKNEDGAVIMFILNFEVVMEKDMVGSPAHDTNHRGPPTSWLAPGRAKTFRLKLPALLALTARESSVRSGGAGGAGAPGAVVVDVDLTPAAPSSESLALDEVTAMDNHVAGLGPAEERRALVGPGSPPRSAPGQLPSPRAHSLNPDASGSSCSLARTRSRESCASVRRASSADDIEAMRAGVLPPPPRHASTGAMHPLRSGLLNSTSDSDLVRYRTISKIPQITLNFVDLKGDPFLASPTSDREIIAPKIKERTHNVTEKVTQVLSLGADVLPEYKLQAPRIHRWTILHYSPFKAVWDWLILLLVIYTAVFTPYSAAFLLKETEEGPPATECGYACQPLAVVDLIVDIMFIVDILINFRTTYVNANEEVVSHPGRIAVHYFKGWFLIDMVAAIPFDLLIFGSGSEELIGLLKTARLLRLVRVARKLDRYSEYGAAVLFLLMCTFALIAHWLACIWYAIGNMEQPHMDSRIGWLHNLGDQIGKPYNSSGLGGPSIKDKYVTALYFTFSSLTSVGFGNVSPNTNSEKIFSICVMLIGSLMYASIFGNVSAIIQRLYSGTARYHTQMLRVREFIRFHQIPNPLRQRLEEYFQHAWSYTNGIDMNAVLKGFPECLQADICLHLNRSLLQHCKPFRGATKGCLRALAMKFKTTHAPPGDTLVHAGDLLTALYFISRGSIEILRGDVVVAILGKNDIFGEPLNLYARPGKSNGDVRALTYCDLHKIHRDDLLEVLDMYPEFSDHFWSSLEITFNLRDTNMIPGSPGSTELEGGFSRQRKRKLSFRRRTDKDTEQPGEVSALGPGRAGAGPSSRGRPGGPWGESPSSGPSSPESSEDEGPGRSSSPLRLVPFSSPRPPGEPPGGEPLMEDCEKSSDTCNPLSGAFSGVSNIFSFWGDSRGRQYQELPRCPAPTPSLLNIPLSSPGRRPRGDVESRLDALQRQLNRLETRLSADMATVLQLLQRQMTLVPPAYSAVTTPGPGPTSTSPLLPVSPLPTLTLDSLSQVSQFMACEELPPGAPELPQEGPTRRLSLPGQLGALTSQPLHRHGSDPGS

| SMILES | hERG current change (%, negative = inhibition) at 10uM |
| --- | --- |
| Cc1cccc(COc2ncnc3nc[nH]c23)c1 | -6.73% |
| O=C(Nc1ccccc1)OCC1CCCN2CCCCC12 (stereo not drawn) | -39.4% |
| CCOCCCNCc1cc(Br)ccc1OCc1ccccc1 | -68.1% |
| COC(=O)c1cc(NC(=O)CC2NCCNC2=O)cc(C(=O)OC)c1 (stereo not drawn) | 5.72% |
| COc1ccccc1CNC(=O)C1(NC(=O)Nc2ccc(C)cc2)CCCCC1 | 30.7% |
| C[C@H](NC(=O)c1ccccc1Cl)C(=O)OCc1cn2cc(Cl)ccc2n1 | -7.08% |
| C/C=C/c1ccc(OCCOc2cccc3cccnc23)c(OC)c1 | 20.3% |
| CC(C)CCN1CCN(Cc2cccn2-c2cccnc2)CC1CCO (stereo not drawn) | -32.5% |
| CCOC(=O)C1=C(c2ccc(O)cc2)NC(=O)NC1C (stereo not drawn) | 9.47% |
| Cl.O=C(c1ccco1)N1CCN(C/C=C/c2ccccc2)CC1 | -38% |
| CCOCC(=O)Nc1ccccc1C(=O)N1CCOCC1 | -0.166% |
| COc1cccc(-c2ccc3nnc(SCC(=O)N4CCCC4)n3n2)c1 | -17.1% |
| O=C(NCCN1CCN(C(=O)c2ccc([N+](=O)[O-])cc2)CC1)C(=O)NCc1ccccc1 | -78.9% |
| CCc1ccc(OCC(=O)NNC(=O)c2c(CC)noc2C)cc1 | 10.8% |
| CCN(CC)CCn1c(OC)cc(=O)[nH]c1=O | 17.6% |
| CCCCn1c(O)c(C(C)=NCCc2c[nH]c3ccccc23)c(=O)[nH]c1=O | -16% |
| N#CC[C@H](Cc1ccccc1)N1CCN(Cc2ccccc2)CCC1=O | -24% |
| COc1ccc(N2C(=O)C(OC(C)=O)C2c2ccc(C)cc2)cc1 (stereo not drawn) | 17.3% |
| CCCOc1cccc(C(=O)Nc2ccc3c(c2)OCCO3)c1 | 0.786% |
| CC1(C)CC(=O)C(C=NCCN2CCN(C(=O)Cc3ccc(Cl)cc3)CC2)=C(O)C1 | -62% |
| Cc1ccc(CNCC(O)(c2ccccc2)c2ccc(F)cc2)cc1 (stereo not drawn) | -45.6% |
| C/C(=N/NC(=O)CSc1nc2ccccc2s1)c1ccncc1 | -24% |
| O=C(COc1ccccc1)Nc1ccc2oc(=O)ccc2c1 | 4.76% |
| O=c1c2cnn(-c3ccccc3)c2ncn1Cc1ccco1 | -7.57% |
| CCn1c(CNC(=O)COc2ccc(C(C)C)cc2)nnc1SCC(=O)NC1CCCCC1C (stereo not drawn) | -16.8% |
| COc1cccc(C2=CC(=O)C[C@H](c3ccc(OC)c(OC)c3)C2)c1 | -40% |
| O=C(O)c1cc(-c2ccccc2)nn1CC1CC(c2cccnc2)=NO1 (stereo not drawn) | 6.86% |

| SMILES | hERG current change (%, negative = inhibition) at 10uM |
| --- | --- |
| Cc1ccc(C(CNC(=O)c2ccc(Br)o2)N2CCN(C)CC2)cc1 (stereo not drawn) | -60.4% |
| Cl.Clc1ccc(CNCCC2=CCCCC2)cc1 | -40% |
| Cc1c(C)c2ccc(OCC(=O)N3CCC(C(=O)O)CC3)cc2oc1=O | -6.41% |
| FC(F)(F)c1cc(-c2ccc(Cl)cc2)nc2ncnn12 | -16.2% |
| CC1CCCCN1CCCNC(=O)C1CCN(c2nc3ccccc3o2)CC1 (stereo not drawn) | -1.61% |
| CC(=O)N1c2ccc(S(=O)(=O)N(C)c3cc(C)ccc3C)cc2CC1C (stereo not drawn) | -8.67% |
| CCc1csc(CCNC(=O)C2CCC(=O)N(CCc3cccc(F)c3)C2)n1 (stereo not drawn) | -13.4% |
| COc1cc(C(=O)NCC(c2cccs2)N2CCOCC2)cc(OC)c1OC (stereo not drawn) | 11.5% |
| COc1ccc(C(=O)NCc2cc(C)nc3ccccc23)cc1 | -13.6% |
| c1ccc(-n2nnc3ccccc32)nc1 | 3.7% |
| O=C(Nc1cccc(S(=O)(=O)N2CCCC2)c1)c1cccc(OC(F)F)c1 | -56.4% |
| O=C(CSc1nc(O)cc(=O)[nH]1)C1CC1 | 7.82% |
| CCOc1ccc(CN2CCC(n3nccc3NC(=O)C3CC3)CC2)cc1CO | -57.1% |
| COc1ccc(CNCCC(c2ccc(F)cc2)c2ccc(OC(C)C)cc2)cc1OC (stereo not drawn) | -73% |
| Cc1nc2sc(C(c3cccs3)N3CCN(c4ccccc4)CC3)c(O)n2n1 (stereo not drawn) | -9.85% |
| CCCn1c(=N)c(S(=O)(=O)c2ccc(F)cc2)cc2c(=O)n3cccc(C)c3nc21 | -4.16% |
| COc1ccc(C2c3ccc4ccccc4c3Oc3ncn(CCN4CCOCC4)c(=N)c32)cc1OC (stereo not drawn) | -53.4% |
| O=C(CN1CCN(Cc2ccccc2)CC1)Nc1ccccc1-c1ccccc1 | -89.8% |
| COc1cccc(C(=O)NCC2(c3ccccc3)CCCC2)c1OC | 3.79% |
| COc1ncnc2c1ncn2CC1COC(C)(C)O1 (stereo not drawn) | 15.9% |
| O=C(COc1ccc(Cl)cc1)NC1CC1 | 5.47% |
| Cc1ccc(OCC(=O)N/N=C2/SCC(=O)N2Cc2ccco2)cc1 | -28% |
| O=C(CCSc1ccccc1)N1CCCC1 | 10.9% |
| CSCCC1NC(=O)N(CC(=O)N2CCc3ccccc3C2)C1=O (stereo not drawn) | -1.18% |
| CN(C)C(=O)N1CCC(C(=O)NCc2ccc3c(c2)OCO3)CC1 | 5.54% |
| O=C(NNC(=O)C12CC3CC(CC(C3)C1)C2)c1csc(N2CCOCC2)n1 | 11.3% |
| COc1ccc(Cc2noc(CN(C)CC3(N4CCOCC4)CCCCC3)n2)cc1OC | -15.5% |
